Results on nine compounds are retold here after PubChem BioAssay (Tox21).

The structures appear in SMILES notation. Records with an inconclusive call do not appear. Unmarked numbers belong to inactive results. Active and inactive are the calls of the source. Unless noted, calls follow the shape of the dose curve; as a rule, active = well fitted curve in the direction sought with a large enough effect in the repeat runs; inconclusive = weak or mixed curves; inactive = no such curve, though single readings can be large; an effect the other way counts as inactive or inconclusive.

Experiment [1] in a line: qHTS assay to identify small molecule antagonists of the peroxisome proliferator-activated receptor gamma (PPARg) signaling pathway - cell viability counter screen (AID 743194). Also: nearly all actives have a fitted effect of over 55% in size. In short, it runs like this:
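Viability was measured as CellTiter-Glo luminescence in GeneBLAzer PPARg UAS-bla HEK293H cells. These cells had been exposed 17 h at 37 C to compounds together with rosiglitazone at 50 nM final, with the beta-lactamase readout taken in the same wells.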
Background: qHTS replaces the single test concentration by a dilution series.

A short description of experiment [2]: qHTS assay for small molecule agonists of the antioxidant response element (ARE) signaling pathway (AID 743202; active = well fitted activation curve with a large enough effect in the signal ratio in the repeat runs, not every such curve was filed as active; the % refers to the signal ratio). In a few lines:
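Beta-lactamase reporter activity, read as fluorescence intensity, reflects ARE/Nrf2 pathway induction in HepG2 cells after 16 h compound exposure at 37 C; substrate loading was 2 h at room temperature.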

A short description of experiment [3]: qHTS assay for small molecule agonists of the antioxidant response element (ARE) signaling pathway - cell viability counter screen (AID 743203; calls by dose curve; also: nearly all actives have a fitted effect of over 55% in size). In short, it runs like this: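 Viability counter screen: CellTiter-Glo luminescence, read after 30 min at room temperature, in ARE-bla HepG2 wells. Compound exposure lasted 16 h at 37C/5% CO2, following a 5 h pre-incubation of the cells after plating.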

Experiment [4] can be described thus: qHTS assay for small molecule activators of the heat shock response signaling pathway - cell viability counter screen (AID 743209). Also: nearly all actives have a fitted effect of over 50% in size. In short, it runs like this: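 Cytotoxicity counter screen run in the same wells as the heat-shock bla reporter assay: HeLa HSE-bla cells, 5 h compound exposure at 37 C, viability read by CellTiter-Glo luminescence.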
Experiment [5] can be described thus: qHTS assay to identify small molecule agonists of the peroxisome proliferator-activated receptor delta (PPARd) signaling pathway - cell viability counter screen (AID 743211). Also: nearly all actives have a fitted effect of over 55% in size. In a few lines:
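Viability of GeneBLAzer PPARd UAS-bla HEK293H cells was assessed after 17 h compound incubation at 37C, using CellTiter-Glo reagent added after the reporter read and luminescence recorded 30 min later.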

A short description of experiment [6]: qHTS assay to identify small molecule agonists of the farnesoid-X-receptor (FXR) signaling pathway - cell viability counter screen (AID 743218). Also: nearly all actives have a fitted effect of over 45% in size. In a few lines: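 Viability counter screen in the same wells: CellTiter-Glo luminescence, 30 min room-temperature incubation, measured after the beta-lactamase read. Cells were GeneBLAzer FXR-UAS-bla HEK 293T, compound-treated 16 h at 37C.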

Experiment [7] concerns the target Bile acid receptor (Homo sapiens) (UniProt Q96RI1). Description: qHTS assay to identify small molecule agonists of the farnesoid-X-receptor (FXR) signaling pathway (AID 743220; active = well fitted activation curve with a large enough effect in the signal ratio in the repeat runs, not every such curve was filed as active; the % refers to the signal ratio). In short, it runs like this:
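FXR-UAS-bla HEK 293T cells carrying a UAS-driven beta-lactamase reporter were plated for 5 h at 37C/5% CO2, then exposed to DMSO-dissolved Tox21 10K compounds for 16 h at 37C. A LiveBLAzer B/G FRET substrate was loaded for 2 h at room temperature before fluorescence reading.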

Experiment [8] is described as follows: qHTS assay to identify small molecule antagonists of the farnesoid-X-receptor (FXR) signaling pathway - cell viability counter screen (AID 743221; active = well fitted cell-killing curve with a large enough effect in the repeat runs, not every such curve was filed as active; also: nearly all actives have a fitted effect of over 50% in size). In short, it runs like this:
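Quantitative HTS of the Tox21 10K library run in parallel with the beta-lactamase reporter read. HEK 293T cells carrying a UAS-driven bla reporter got compound and 50 uM CDCA (final) for 16 h; ATP-based luminescence followed.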

In experiment [9] the target is Vitamin D3 receptor (Homo sapiens) (UniProt P11473). Description: qHTS assay to identify small molecule agonists of the vitamin D receptor (VDR) signaling pathway (AID 743222; calls by dose curve). In short, it runs like this: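 Agonist mode, beta-lactamase reporter: fluorescence from LiveBLAzer B/G FRET substrate (2 h, room temperature) read after 16 h compound treatment at 37 C of VDR-bla cells, which were pre-incubated 4 h after seeding.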

Experiment [10] has the same target. Description: qHTS assay to identify small molecule antagonists of the vitamin D receptor (VDR) signaling pathway (AID 743223; active = well fitted inhibition curve with a large enough effect in the signal ratio in the repeat runs, not every such curve was filed as active; the % refers to the signal ratio). In a few lines: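 Fluorescence from LiveBLAzer B/G FRET substrate, read after 2 h at room temperature, reflects beta-lactamase reporter activity in VDR-bla cells treated 16 h at 37C with compounds and agonist 1alpha,25-dihydroxyvitamin D3 (3 nM final).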

Experiment [11] has as its target Peroxisome proliferator-activated receptor gamma (Homo sapiens) (UniProt P37231). Description: qHTS assay to identify small molecule antagonists of the peroxisome proliferator-activated receptor gamma (PPARg) signaling pathway (AID 743191; calls by dose curve; also: series mostly up to about 63 µM; nearly all actives have a fitted effect of over 30% in size). In short, it runs like this: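 Beta-lactamase reporter under UAS control in HEK293H PPARg-bla cells; compound treatment 17 h at 37C. Read-out: fluorescence intensity after 1 h room-temperature incubation with LiveBLAzer B/G FRET substrate.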

Experiment [12] in a line: qHTS assay for small molecule activators of the heat shock response signaling pathway (AID 743210; active = well fitted activation curve with a large enough effect in the signal ratio in the repeat runs, with a control signal flat, not every such curve was filed as active; the % refers to the signal ratio;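 also: HeLa cells with beta-lactamase reporter driven by heat shock elements; series mostly up to about 63 µM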). In a few lines:
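Fluorescence from a cleaved B/G FRET substrate (2.5 h, room temp) reports HSE-driven beta-lactamase in HeLa cells treated 5 h at 37 C with DMSO-dissolved compounds.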

Experiment [13] has as its target Peroxisome proliferator-activated receptor delta (Homo sapiens) (UniProt Q03181). Description: qHTS assay to identify small molecule agonists of the peroxisome proliferator-activated receptor delta (PPARd) signaling pathway (AID 743212; calls by dose curve;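 also: HEK293H cells with PPARd UAS beta-lactamase reporter GeneBLAzer system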). In short, it runs like this:
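Steps: seed PPARd-bla HEK293H cells; incubate 5 h, 37 C, 5% CO2; add compounds in DMSO; incubate, 37 C; add LiveBLAzer B/G FRET substrate; hold 2 h at room temperature; measure fluorescence.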

A short description of experiment [14]: qHTS assay to identify small molecule antagonists of the peroxisome proliferator-activated receptor delta (PPARd) signaling pathway - cell viability counter screen (AID 743213). Also: nearly all actives have a fitted effect of over 50% in size. In short, it runs like this:
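PPARd-bla HEK293H cells (3000/well) got compound plus 300 nM L165041 agonist for 17 h at 37 C. Viability in the same wells came from CellTiter-Glo luminescence after 30 min at room temperature.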

In experiment [15] the target is Peroxisome proliferator-activated receptor delta (Homo sapiens) (UniProt Q03181). Description: qHTS assay to identify small molecule antagonists of the peroxisome proliferator-activated receptor delta (PPARd) signaling pathway (AID 743215; active = well fitted inhibition curve with a large enough effect in the signal ratio in the repeat runs, not every such curve was filed as active; the % refers to the signal ratio;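 also: cells stimulated with agonist L165041 at 300 nM final during compound exposure; series mostly up to about 62 µM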). In short, it runs like this:
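Agonist L165041 (300 nM final) added with compound to PPARd-bla HEK293H UAS-bla reporter cells; 17 h incubation at 37 C. Read-out: LiveBLAzer FRET substrate, 2 h at room temperature, fluorescence intensity.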

The target of experiment [16] is Peroxisome proliferator-activated receptor gamma (Homo sapiens) (UniProt P37231). Description: qHTS assay to identify small molecule agonists of the peroxisome proliferator-activated receptor gamma (PPARg) signaling pathway (AID 743094; active = well fitted activation curve with a large enough effect in the signal ratio in the repeat runs, not every such curve was filed as active; the % refers to the signal ratio). In a few lines: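 Agonist activity was taken from a beta-lactamase reporter (FRET substrate, 1 h at room temperature) in HEK293H cells carrying a PPARg UAS-bla construct. Compounds in DMSO were incubated 17 h at 37C after a 5 h cell pre-incubation.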

A short description of experiment [17]: qHTS assay to identify aromatase inhibitors - cell viability counter screen (AID 743084).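 Also: cells stimulated with testosterone during compound exposure; potency is read from the fitted curve at half-maximal effect; nearly all actives have a fitted effect of over 55% in size.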
The target in experiment [18] is Bile acid receptor (Homo sapiens) (UniProt Q96RI1). Description: qHTS assay to identify small molecule antagonists of the farnesoid-X-receptor (FXR) signaling pathway (AID 743217; active = well fitted inhibition curve with a large enough effect in the signal ratio in the repeat runs, not every such curve was filed as active; the % refers to the signal ratio). In short, it runs like this: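 Antagonist mode: chenodeoxycholic acid at 50 uM final stimulates a UAS-driven beta-lactamase reporter in HEK 293T FXR-bla cells during 16 h, 37C compound exposure. Read-out is FRET substrate fluorescence after 2 h at room temperature.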

Experiment [19] can be described thus: qHTS assay to identify small molecule that activate the aryl hydrocarbon receptor (AhR) signaling pathway - cell viability counter screen (AID 743086).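 Also: HepG2 liver cells carrying the AhR DRE luciferase reporter; series mostly up to about 70 µM; nearly all actives have a fitted effect of over 45% in size.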 In short, it runs like this:
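Cytotoxicity counter screen: CellTiter-Fluor signal (30 min, 37 C) in 4000 HepG2 cells/well carrying the DRE-luciferase reporter, following 24 h compound exposure at 37 C.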

Chain of Bile acid receptor (Homo sapiens) (Q96RI1 whole entry, looked up): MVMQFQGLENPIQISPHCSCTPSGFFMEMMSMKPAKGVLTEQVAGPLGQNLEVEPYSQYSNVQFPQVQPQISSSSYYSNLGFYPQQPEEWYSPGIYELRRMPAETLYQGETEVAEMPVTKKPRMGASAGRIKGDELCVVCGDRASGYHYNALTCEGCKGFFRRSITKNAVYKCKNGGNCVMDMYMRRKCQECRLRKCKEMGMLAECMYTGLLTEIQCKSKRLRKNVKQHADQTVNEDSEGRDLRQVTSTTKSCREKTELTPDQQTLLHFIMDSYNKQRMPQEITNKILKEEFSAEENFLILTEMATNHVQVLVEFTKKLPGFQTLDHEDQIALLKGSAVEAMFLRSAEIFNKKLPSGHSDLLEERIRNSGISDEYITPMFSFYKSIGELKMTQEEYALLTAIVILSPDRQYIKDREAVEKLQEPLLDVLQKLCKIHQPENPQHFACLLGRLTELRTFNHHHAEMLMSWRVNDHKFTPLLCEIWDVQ
Chain of Peroxisome proliferator-activated receptor gamma (Homo sapiens) (P37231 whole entry, looked up): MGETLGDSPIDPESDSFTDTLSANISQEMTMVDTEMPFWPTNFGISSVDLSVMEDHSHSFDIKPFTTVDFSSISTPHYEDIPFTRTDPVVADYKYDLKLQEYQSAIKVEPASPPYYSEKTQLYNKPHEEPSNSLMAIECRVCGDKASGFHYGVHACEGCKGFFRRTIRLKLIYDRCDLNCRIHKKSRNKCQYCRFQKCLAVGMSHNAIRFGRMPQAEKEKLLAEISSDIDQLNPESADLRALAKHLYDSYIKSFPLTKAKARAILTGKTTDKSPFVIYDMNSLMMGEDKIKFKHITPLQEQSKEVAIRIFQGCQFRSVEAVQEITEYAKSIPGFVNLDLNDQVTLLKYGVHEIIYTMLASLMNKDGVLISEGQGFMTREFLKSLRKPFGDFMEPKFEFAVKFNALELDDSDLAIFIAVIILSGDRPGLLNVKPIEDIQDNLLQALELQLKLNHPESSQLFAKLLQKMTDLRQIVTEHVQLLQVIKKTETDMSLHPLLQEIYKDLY
Chain of Peroxisome proliferator-activated receptor delta (Homo sapiens) (Q03181 whole entry, looked up): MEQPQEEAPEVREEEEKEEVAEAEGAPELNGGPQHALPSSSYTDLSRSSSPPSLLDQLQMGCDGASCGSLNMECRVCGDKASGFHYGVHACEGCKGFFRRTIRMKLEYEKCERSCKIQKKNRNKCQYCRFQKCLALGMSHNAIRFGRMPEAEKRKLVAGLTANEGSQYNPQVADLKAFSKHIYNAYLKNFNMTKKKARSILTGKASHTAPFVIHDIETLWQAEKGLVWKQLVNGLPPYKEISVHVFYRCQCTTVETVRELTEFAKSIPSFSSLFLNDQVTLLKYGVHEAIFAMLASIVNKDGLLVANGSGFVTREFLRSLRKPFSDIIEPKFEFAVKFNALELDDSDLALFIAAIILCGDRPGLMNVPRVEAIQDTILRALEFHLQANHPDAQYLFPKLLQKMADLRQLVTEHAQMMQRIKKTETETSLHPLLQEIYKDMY
Chain of Vitamin D3 receptor (Homo sapiens) (P11473 whole entry, looked up): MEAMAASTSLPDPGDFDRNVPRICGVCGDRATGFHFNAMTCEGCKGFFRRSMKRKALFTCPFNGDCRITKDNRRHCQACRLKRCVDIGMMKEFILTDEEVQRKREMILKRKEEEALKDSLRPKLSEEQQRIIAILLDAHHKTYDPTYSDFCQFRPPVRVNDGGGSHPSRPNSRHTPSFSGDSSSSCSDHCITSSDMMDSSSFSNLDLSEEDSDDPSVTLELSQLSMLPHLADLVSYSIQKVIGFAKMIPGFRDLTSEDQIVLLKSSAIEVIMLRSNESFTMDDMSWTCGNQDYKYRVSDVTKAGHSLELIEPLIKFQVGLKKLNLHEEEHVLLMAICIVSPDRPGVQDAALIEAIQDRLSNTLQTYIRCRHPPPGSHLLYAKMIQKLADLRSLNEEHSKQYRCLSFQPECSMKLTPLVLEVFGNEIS

In the case of `CN(C)CCCCCCN(C)C`, the compound was classed as inactive in experiment [1], in experiment [3], in experiment [4], in [5], in experiment [6] and in [7]. Also, the call in experiment [8], in [9] and in experiment [10] was inactive. Besides, the Potency result in [2] was “inactive”.

Turning to `CNCC(O)c1ccc(O)c(O)c1` (stereo not drawn), the Potency entry in [11] and in [2] was “inactive” throughout. Besides, the result in [1], in [3], in [12], in experiment [6], in experiment [8] and in [9] was inactive. The compound was classed as inactive in [10].

`NC(=O)N1c2ccccc2CC(=O)c2ccccc21`: the compound was called inactive in [1], in experiment [3], in [12], in [5], in experiment [13] and in [14]. The outcome in experiment [15], in experiment [6], in [8] and in experiment [9] was inactive. In addition, the Potency entry in [2] was “inactive”.

For `CCCC(=O)O[C@]1(C(=O)CC)CC[C@H]2[C@@H]3CCC4=CC(=O)CC[C@]4(C)[C@H]3[C@@H](O)C[C@@]21C`, the compound was classed as inactive in experiment [1], in experiment [3], in experiment [4], in experiment [12], in experiment [14] and in [15]. Moreover, the compound was classed as inactive in experiment [6] and in experiment [8].

With `CC1=NN(c2cc(S(=O)(=O)O)ccc2Cl)C(=O)C1N=Nc1ccccc1` (stereo not drawn), the Potency result in experiment [16], in [11] and in [2] was “inactive” each time. Besides, the outcome in experiment [1], in experiment [3], in experiment [4], in experiment [5], in experiment [14] and in experiment [15] was inactive. Also, the result in [6], in [7], in [8], in experiment [9] and in experiment [10] was inactive.

As for `CC(=O)O[C@@]12CO[C@@H]1C[C@H](O)[C@@]1(C)C(=O)[C@H](O)C3=C(C)[C@@H](OC(=O)[C@H](O)[C@@H](NC(=O)OC(C)(C)C)c4ccccc4)C[C@@](O)([C@@H](OC(=O)c4ccccc4)[C@H]21)C3(C)C`, in experiment [17], the Potency is 26.6 µM (active). The Potency entry in experiment [16] was “inactive”. The outcome in experiment [1], in [3], in [4], in [5], in experiment [13] and in experiment [15] was inactive. Also, the result in experiment [6], in [7], in [8] and in experiment [9] was inactive.

Consider `Cc1coc2ccccc2c1=O`, for which the Potency result in [11] and in [2] was “inactive” each time. For the same compound, the compound was called inactive in [1], in [3], in [4], in experiment [12], in experiment [13] and in experiment [18]. Moreover, the compound was classed as inactive in experiment [6], in [7], in experiment [8] and in experiment [9].

For `C=CN1CCCCCC1=O`, the Potency result in experiment [19] and in experiment [2] was “inactive” in each case. Further, the outcome in experiment [1], in experiment [3], in experiment [4], in experiment [12], in [13] and in experiment [15] was inactive. In addition, the compound was called inactive in [6], in experiment [8] and in [9].

For `CCOc1c(N2CCOCC2)cnn(C)c1=O`, the result in experiment [1], in experiment [3], in [4], in experiment [5], in [14] and in experiment [15] was inactive. Also, the outcome in experiment [6], in experiment [8], in [9] and in experiment [10] was inactive. The Potency entry in experiment [2] is “inactive”.
